Among the data in PubChem BioAssay (NCI) are growth values, retold here.

Compounds without any hit were thinned out: in the full panel of roughly 83,000, 20% have a hit.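 Values shown are percent growth following 48 h exposure of cells in 96-well plates to a single concentration of compound; below 10 was considered active.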 Unmarked numbers belong to inactive results. Active and inactive are the calls of the source.

Some test systems named below: NCI-H23 lung; NCI-H226 lung; NCI-H322M lung; HOP-62 NSCLC; NCI-H460 lung; HOP-92 NSCLC; NCI-H522 lung; A549/ATCC NSCLC; 786-0 renal; COLO 205 colon; DU-145 prostate; K-562 leukemia; MALME-3M melanoma; MDA-MB-231 breast; RXF 393 renal; SF-268 CNS; SF-295 CNS; SF-539 CNS; UACC-257 melanoma; M14 melanoma.
Assay in all cases: NCI-60 one-dose screen, 48 h (100 = growth as untreated, 0 = no growth, -100 = all killed)
Holding throughout (conditions): 10 µM unless noted

On to `Cc1ccc(N)c(S(=O)(=O)O)c1`, for which the growth in the assay on NCI-H23 lung was 98.6%; in the assay with NCI-H226 lung, 103%; with NCI-H322M lung, 93.8%; in the assay with HOP-62 NSCLC it was 85.8%; with NCI-H460 lung it was 104%; with HOP-92 NSCLC it was 112%. In addition, the growth in the assay on NCI-H522 lung was 156%; in the assay on A549/ATCC NSCLC, 125%; in the assay on 786-0 renal, 101%; in the assay on COLO 205 colon, 106%; with DU-145 prostate it was 125%; in the assay with K-562 leukemia, 45.1%. The growth in the assay with MALME-3M melanoma is 129%; in the assay on MDA-MB-231 breast it was 109%; in the assay with RXF 393 renal, 108%; in the assay on SF-268 CNS, 115%; with SF-295 CNS it was 116%; in the assay with SF-539 CNS it was 98.2%. Further, in the assay on UACC-257 melanoma, the growth was 101%.

Turning to `Cn1/c(=N\N=C\c2ccccc2OCCO)sc2ccccc21`, the growth in the assay with NCI-H23 lung was 101%; with NCI-H226 lung, 88.3%; in the assay with NCI-H322M lung it was 80.7%; in the assay with HOP-62 NSCLC, 106%; with NCI-H460 lung, 101%; in the assay with HOP-92 NSCLC, 82.5%. Besides, the growth with NCI-H522 lung was 90%; in the assay on A549/ATCC NSCLC, 102%; with 786-0 renal it was 115%; with COLO 205 colon, 91%; in the assay with DU-145 prostate, 109%; in the assay on K-562 leukemia it was 76.7%. The growth in the assay on MALME-3M melanoma is 80.2%; in the assay with MDA-MB-231 breast, 72.1%; in the assay on RXF 393 renal, 102%; in the assay with SF-268 CNS, 94.1%; with SF-295 CNS, 94%; with SF-539 CNS it was 92.9%. In the assay on UACC-257 melanoma, the growth was 121%.

`Nc1ncnc(Nc2ccc(C(F)(F)F)cc2)n1`: the growth in the assay with NCI-H23 lung is 100%; with NCI-H226 lung it was 103%; in the assay on NCI-H322M lung it was 102%; with HOP-62 NSCLC, 103%; with NCI-H460 lung it was 106%; in the assay with HOP-92 NSCLC, 76.7%. Besides, the growth in the assay with NCI-H522 lung was 98.5%; in the assay with A549/ATCC NSCLC, 93.6%; in the assay on 786-0 renal it was 97.7%; with COLO 205 colon, 108%; in the assay with DU-145 prostate, 107%; in the assay on K-562 leukemia, 98.9%. The growth was 105% in the assay on MALME-3M melanoma; 102% with MDA-MB-231 breast; 113% in the assay with RXF 393 renal; 101% in the assay with SF-268 CNS; 101% with SF-295 CNS; 107% with SF-539 CNS. Also, the growth with UACC-257 melanoma was 95.5%.

Turning to `Cc1cc(C(=O)NN)c(C#N)c(=O)[nH]1`, the growth with NCI-H23 lung is 100%; in the assay with NCI-H226 lung it was 99.1%; in the assay with NCI-H322M lung, 110%; in the assay with HOP-62 NSCLC, 97%; in the assay with NCI-H460 lung, 97.2%; in the assay on HOP-92 NSCLC, 87.2%. The growth with NCI-H522 lung is 89.8%; in the assay with A549/ATCC NSCLC, 101%; in the assay with 786-0 renal it was 107%; in the assay with COLO 205 colon, 94.1%; in the assay on DU-145 prostate, 106%; with K-562 leukemia, 116%. Besides, the growth in the assay on MALME-3M melanoma is 103%; in the assay on MDA-MB-231 breast, 106%; in the assay with RXF 393 renal, 99.5%; in the assay on SF-268 CNS, 116%; with SF-295 CNS, 127%; in the assay with SF-539 CNS it was 87.7%. Also, in the assay with UACC-257 melanoma, the growth is 95.4%.

With `CC1CCC(C(C)(C)[N+](C)(C)C)CC1` (stereo unspecified), the growth in the assay on NCI-H23 lung is 100%; with NCI-H226 lung it was 100%; in the assay on NCI-H322M lung, 106%; with HOP-62 NSCLC it was 96.9%; with NCI-H460 lung, 107%; in the assay with HOP-92 NSCLC, 101%. The growth in the assay on NCI-H522 lung was 106%; in the assay on A549/ATCC NSCLC, 95.9%; with 786-0 renal it was 96.1%; in the assay with COLO 205 colon, 106%; with DU-145 prostate, 102%; with K-562 leukemia, 116%. Also, the growth with MALME-3M melanoma is 96.1%; with MDA-MB-231 breast, 103%; in the assay with RXF 393 renal, 111%; in the assay on SF-268 CNS, 95.8%; with SF-295 CNS, 101%; in the assay on SF-539 CNS, 96%. The growth was 99.6% with UACC-257 melanoma and 98.1% with M14 melanoma.

Consider `CCOC(=O)c1cc(C)[nH]c(=O)c1C#N`, for which the growth with NCI-H23 lung was 97.5%; with NCI-H226 lung, 101%; in the assay on NCI-H322M lung it was 93.6%; in the assay with HOP-62 NSCLC it was 97.3%; in the assay on NCI-H460 lung it was 114%; with HOP-92 NSCLC, 104%. The growth in the assay on NCI-H522 lung was 74.4%; in the assay with A549/ATCC NSCLC, 98.5%; in the assay with 786-0 renal it was 100%; in the assay with COLO 205 colon, 114%; with DU-145 prostate, 113%; in the assay on K-562 leukemia, 82.6%. The growth in the assay with MALME-3M melanoma was 123%; in the assay with MDA-MB-231 breast, 116%; with RXF 393 renal, 98.1%; with SF-268 CNS it was 105%; in the assay on SF-295 CNS it was 93.5%; in the assay on SF-539 CNS, 95.6%. Besides, the growth was 93% with UACC-257 melanoma and 102% with M14 melanoma.

As for `COc1cc(C(=O)N2CCN(c3ccccc3)CC2)c2ccccc2n1`, the growth is 21.2% in the assay on NCI-H23 lung; 37.3% with NCI-H226 lung; 44.3% with NCI-H322M lung; 41.1% in the assay on HOP-62 NSCLC; 8.4% (active) with NCI-H460 lung; 62.3% with HOP-92 NSCLC. The growth in the assay with NCI-H522 lung is -7.75% (active); with A549/ATCC NSCLC, 25.3%; in the assay with 786-0 renal, 26%; in the assay on COLO 205 colon it was -44.9% (active); in the assay with DU-145 prostate, 1.57% (active); in the assay with K-562 leukemia, 16.5%. Also, the growth is 54.6% with MALME-3M melanoma; 5.71% (active) in the assay on MDA-MB-231 breast; -39.8% (active) with RXF 393 renal; 42.9% in the assay with SF-268 CNS; 7.61% (active) with SF-295 CNS; -4.8% (active) in the assay with SF-539 CNS. Further, the results for the growth in the assay on UACC-257 melanoma and in the assay with M14 melanoma were 51.1% and 0.444% (active), respectively.

Consider `CCOC(=O)Nc1nccs1`, for which the growth in the assay on NCI-H23 lung was 112%; in the assay on NCI-H226 lung, 99.6%; with NCI-H322M lung, 99.6%; in the assay on HOP-62 NSCLC, 103%; in the assay on NCI-H460 lung, 104%; in the assay with HOP-92 NSCLC it was 92.3%. For the same compound, the growth with NCI-H522 lung was 104%; in the assay on A549/ATCC NSCLC, 98.3%; with 786-0 renal it was 100%; with COLO 205 colon, 104%; in the assay on DU-145 prostate, 109%; in the assay on K-562 leukemia, 119%. Moreover, the growth was 97.3% in the assay on MALME-3M melanoma; 87% with MDA-MB-231 breast; 108% with RXF 393 renal; 117% in the assay with SF-268 CNS; 108% in the assay with SF-295 CNS; 101% with SF-539 CNS. The figures for the growth in the assay on UACC-257 melanoma and in the assay with M14 melanoma were 98% and 106%, respectively.

As for `CCOC(=O)CO`, the growth was 104% in the assay with NCI-H23 lung; 99.8% in the assay on NCI-H226 lung; 98.2% with NCI-H322M lung; 104% with HOP-62 NSCLC; 106% in the assay with NCI-H460 lung; 95.6% in the assay with HOP-92 NSCLC. For the same compound, the growth with NCI-H522 lung is 97%; in the assay on A549/ATCC NSCLC, 102%; with 786-0 renal, 105%; in the assay with COLO 205 colon, 117%; in the assay with DU-145 prostate it was 120%; with K-562 leukemia, 97.4%. Besides, the growth was 87% with MALME-3M melanoma; 109% with MDA-MB-231 breast; 93.7% in the assay with RXF 393 renal; 115% in the assay on SF-268 CNS; 103% with SF-295 CNS; 119% in the assay with SF-539 CNS. The growth is 102% in the assay with UACC-257 melanoma and 104% in the assay with M14 melanoma.
